Laboratory results taken from PubChem BioAssay (NCATS).
Results filed as inconclusive are left out. Active and inactive are the calls of the source. Calls come from the whole dose curve; as a rule, active = well fitted curve in the direction sought with a large enough effect; inconclusive = small, poorly fitted or top-dose-only effect, or another doubt; inactive = no such curve, though single readings can be large; an effect the other way counts as inactive or inconclusive.

Assays:
[1] = molecular target: Cellular tumor antigen p53 (Homo sapiens) (UniProt P04637); test: Primary qHTS for small molecule compounds that upregulate eGFP-tagged delta133p53alpha (in N-terminal) cells. (AID 2060322); details: NCI-H358 eGFP-delta133p53alpha fluorescence, 24 h; activation: hits give high values; note: nearly all actives have a fitted effect of over 75% in size; note: potency is the fitted concentration of half-maximal effect;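 for activation: 0% = DMSO vehicle and 100% = reference activator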
Sequence of Cellular tumor antigen p53 (Homo sapiens) (P04637 whole entry, looked up): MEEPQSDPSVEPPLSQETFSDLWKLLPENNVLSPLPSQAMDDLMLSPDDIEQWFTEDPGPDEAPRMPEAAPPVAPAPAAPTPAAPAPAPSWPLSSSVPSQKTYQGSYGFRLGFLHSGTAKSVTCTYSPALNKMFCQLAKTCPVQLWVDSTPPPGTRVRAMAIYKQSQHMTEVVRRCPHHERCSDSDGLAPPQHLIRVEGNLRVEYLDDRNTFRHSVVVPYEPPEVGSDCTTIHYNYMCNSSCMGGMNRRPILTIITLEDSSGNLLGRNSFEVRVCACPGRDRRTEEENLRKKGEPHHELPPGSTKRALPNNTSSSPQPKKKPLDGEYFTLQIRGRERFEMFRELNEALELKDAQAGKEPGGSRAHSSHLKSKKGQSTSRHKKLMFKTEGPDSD
Procedure, shortened: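 NCI-H358 cells pre-induced 24 h with 10 ng/ml doxycycline to express N-terminal eGFP-delta133p53alpha, then dosed 24 h at 37C without doxycycline; fixed, Hoechst-stained, GFP intensity by laser scanning cytometry, normalized to DMSO (0%) and 57.5 uM 5-azacytidine (100%).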

[2] = molecular target: Retinaldehyde dehydrogenase 3 (Homo sapiens) (UniProt P47895); test: qHTS for Inhibitors of the Aldehyde Dehydrogenase Family (ALDH1A3) Primary screen (AID 2061315); details: ALDH inhibition qHTS; series mostly up to 56 µM;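 note: plate controls were DMSO vehicle for no effect and reference inhibitor for full effect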
[3] = molecular target: Retinaldehyde dehydrogenase 3 (Homo sapiens) (UniProt P47895); test: qHTS for Inhibitors of the Aldehyde Dehydrogenase Family (ALDH1A3) Validation screen (AID 2061312); details: ALDH1A3 enzyme inhibition qHTS validation, fluorescence; series mostly up to 84.7 µM; note: % is set by controls: 0 for no effect and ±100 for the full control effect; nearly all actives have a fitted effect of over 45% in size
[4] = BET inhibitor-based combinations targeting novel dependencies in MECOM-rearranged (r) AML: SET-2 cell line (AID 2202231); details: SET-2 AML cells viability, CellTiter-Glo luminescence, 48 h; viability: hits give low values, concentration not given here; note: nearly all actives have a fitted effect of over 35% in size; note: potency is the fitted concentration of half-maximal effect;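 for viability: plate controls were DMSO treated cells for no effect and wells without cells for full effect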
Procedure, shortened: (§1)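 Here, 11-point titrations of each agent were applied to 500 seeded cells and incubated 48 hr; CellTiter-Glo signal, scaled against DMSO and empty wells, was integrated as AUC, then Z-scored within the individual line.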

[5] = BET inhibitor-based combinations targeting novel dependencies in MECOM-rearranged (r) AML: MV-4-11 cell line (AID 2202233); details: MV-4-11 AML viability, CellTiter-Glo luminescence, 48 h; series mostly up to 46 µM; note: nearly all actives have a fitted effect of over 45% in size; note: potency is the fitted concentration of half-maximal effect
Procedure, shortened: (§2)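 Normalized to DMSO and empty-well controls, the luminescence data from CellTiter-Glo after 48 hr drug exposure were fitted across 11 concentrations. Reported metrics are area under the dose-response curve and its Z-transformed form.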

[6] = BET inhibitor-based combinations targeting novel dependencies in MECOM-rearranged (r) AML: HNT-34 cell line (AID 2202234); details: HNT-34 AML viability, CellTiter-Glo luminescence, 48 h; series mostly up to 46 µM; note: nearly all actives have a fitted effect of over 35% in size; note: potency is the fitted concentration of half-maximal effect
Procedure, shortened: as §2

[7] = BET inhibitor-based combinations targeting novel dependencies in MECOM-rearranged (r) AML: UCSD-AML1 cell line (AID 2202235); details: UCSD-AML1 AML cells viability, CellTiter-Glo, 48 h; series mostly up to 46 µM; note: nearly all actives have a fitted effect of over 40% in size; note: potency is the fitted concentration of half-maximal effect
Procedure, shortened: as §2

[8] = BET inhibitor-based combinations targeting novel dependencies in MECOM-rearranged (r) AML: AML-191 cell line (AID 2202236; note: nearly all actives have a fitted effect of over 35% in size; note: potency is the fitted concentration of half-maximal effect); details: AML-191 viability, CellTiter-Glo luminescence, 48 h; series mostly up to 46 µM
Procedure, shortened: as §1

[9] = BET inhibitor-based combinations targeting novel dependencies in MECOM-rearranged (r) AML: AML-194 cell line (AID 2202237; note: nearly all actives have a fitted effect of over 40% in size; note: potency is the fitted concentration of half-maximal effect); details: AML-194 (MECOM-r AML) viability, CellTiter-Glo, 48 h; series mostly up to 46 µM
Procedure, shortened: as §1

[10] = BET inhibitor-based combinations targeting novel dependencies in MECOM-rearranged (r) AML: OCI-AML3 cell line (AID 2202232); details: CellTiter-Glo luminescence, 48 h; Potency: OCI-AML3 viability; series mostly up to 46 µM; note: potency is the fitted concentration of half-maximal effect; nearly all actives have a fitted effect of over 35% in size
Procedure, shortened: as §1

COc1ccc(-n2[nH]c(=O)c3[nH]c4cc(Cl)ccc4c(=O)c3c2=O)c(C)c1
activation [1]: 9% (inactive)
Potency [2]: inactive

O=C(Nc1cnc(Cl)nc1)c1ccc(F)c(F)c1
activation [1]: 5.25% (inactive)
Potency [3]: inactive
Potency [2]: inactive

C[C@@H]1C[C@@H]2O[C@H]2/C=C\C=C\C(=O)Cc2c(Cl)c(O)cc(O)c2C(=O)O1
Potency [1]: 14.8 µM (active)
Potency [2]: inactive

O=C(O)COCCN1CCN([C@H](c2ccccc2)c2ccc(Cl)cc2)CC1
activation [1]: -5.73% (inactive)
Potency [3]: inactive
Potency [2]: inactive

Cc1c(CN(C)C(=O)/C=C/c2cnc3c(c2)CCC(=O)N3)oc2ccccc12
activation [1]: 8.33% (inactive)
Potency [2]: inactive

COC(=O)[C@H](c1ccccc1Cl)N1CCC2SC(=O)C=C2C1 (some centres not stated)
activation [1]: 16.3% (inactive)
Potency [2]: inactive

CCc1c(Cl)c(O)c(Cl)c(O)c1C(=O)O[C@H]1[C@H](O)[C@H](OC)[C@H](OC/C2=C\C=C\C[C@H](O)/C(C)=C\[C@H](CC)[C@@H](O[C@@H]3OC(C)(C)[C@@H](OC(=O)C(C)C)[C@H](O)[C@@H]3O)/C(C)=C/C(C)=C/C[C@@H]([C@@H](C)O)OC2=O)O[C@@H]1C
activation [1]: -0.333% (inactive)
Potency [2]: inactive

C/C=C(/COC(=O)/C(C)=C/C)C(=O)OC/C=C/c1ccc(OC)cc1
activation [1]: 0.893% (inactive)
Potency [2]: inactive

C=C(COC(=O)CC(C)C)C1Cc2cc(C(C)=O)ccc2O1 (configuration not stated)
activation [1]: -15.2% (inactive)
Potency [2]: inactive

CC/C=C\C/C=C\C/C=C\CCCCCCCC(=O)OCC(O)COC1OC(CO)C(O)C(O)C1O (configuration not stated)
activation [1]: 29.8% (inactive)
Potency [2]: inactive

CN(Cc1ccc(C(=O)O)cc1)c1ccc(OCc2c(-c3c(Cl)cccc3Cl)noc2C2CC2)nc1C(F)(F)F
activation [1]: -10.5% (inactive)
Potency [2]: inactive

C[C@@H]1O[C@@H](O[C@@H]2\C=C/C=C\C=C/C=C\C[C@H](C)OC(=O)/C=C\[C@H]3O[C@@H]3C[C@H](O)C[C@]3(O)C[C@@H](O)[C@@H](C(=O)O)[C@H](C2)O3)[C@H](O)[C@H](N)[C@@H]1O
activation [1]: 17.7% (inactive)
Potency [2]: inactive
viability [4]: 112% (inactive)
Potency [5]: inactive
Potency [6]: inactive
Potency [7]: inactive
Potency [8]: inactive
Potency [9]: inactive

Nc1ccccc1NC(=O)c1ccc(CNc2nccc(-c3cccnc3)n2)cc1
activation [1]: 65.9% (inactive)
Potency [2]: inactive
Potency [4]: 1.66 µM (active)
Potency [10]: 1.32 µM (active)
Potency [5]: 662 nM (active)
Potency [6]: 1.86 µM (active)
Potency [7]: 1.32 µM (active)
Potency [8]: 1.66 µM (active)
Potency [9]: 1.66 µM (active)

COc1ccccc1NC(=O)Nc1ccc2ccccc2c1
activation [1]: -9% (inactive)
Potency [2]: inactive

CC(C)(Cc1nc(-c2ccc(O)cn2)no1)C(=O)NC1=C(C(=O)O)CCCC1
activation [1]: 2.86% (inactive)
Potency [2]: inactive

C[C@H](Nc1ncnc2nc[nH]c12)c1cc2ccc(F)cc2nc1-c1ccccn1
activation [1]: 5% (inactive)
Potency [2]: inactive

COc1ccc(C2(O)c3c(ccc4c3OC(C)(CCC=C(C)C)C=C4)NC(=O)C2OC)cc1 (configuration not stated)
activation [1]: -4.58% (inactive)
Potency [2]: inactive

O=C(NN1CCCCC1)c1nn(-c2ccc(Cl)cc2Cl)c(-c2ccc(C#Cc3ccc(C(F)(F)F)cc3)s2)c1CNS(=O)(=O)N1CCCC1
activation [1]: -21% (inactive)
Potency [2]: inactive

C=CC(=O)Nc1ccc(CN2C(=O)N(c3cc(OC)cc(OC)c3)Cc3cnc(Nc4ccc(N5CCN(C)CC5)cc4)nc32)cc1
Potency [1]: 13.5 µM (active)
Potency [2]: inactive

C=Cc1cc2oc(-c3ccc(O)c(F)c3)nc2cc1O
activation [1]: -1% (inactive)
Potency [2]: inactive

O=c1[nH]cnc2c([C@@H]3N[C@H](CO)[C@@H](O)[C@H]3O)c[nH]c12
activation [1]: 10.3% (inactive)
Potency [2]: inactive

COc1ccc(OC)c(C2C(C#N)=C(N)Oc3n[nH]c(-c4ccc5ccccc5c4)c32)c1 (configuration not stated)
activation [1]: -0.333% (inactive)
Potency [2]: inactive

C[C@H](Nc1ncnc2nc[nH]c12)c1cc2cccc(Cl)c2c(=O)n1-c1ccccc1
activation [1]: 7% (inactive)
Potency [2]: inactive
Potency [4]: 18.6 µM (active)
Potency [10]: 0.934 µM (active)
Potency [7]: 1.32 µM (active)

COCc1c(O)c(C(=O)O)c(C)c2c1OC(=O)c1c(C)cc(O)c(CO)c1O2
activation [1]: 0.893% (inactive)
Potency [2]: inactive

C/C(=C\Cc1c(O)c(Cl)c(C)c(C=O)c1O)CC/C=C(\C)[C@H]1CC(=O)C(C)(C)O1
activation [1]: -20.6% (inactive)
Potency [2]: inactive

CCCNCCc1ccc(NS(=O)(=O)c2ccc(OC(F)(F)F)cc2)cc1
activation [1]: 6.68% (inactive)
Potency [2]: inactive

CC[C@H](C)/C=C(C)/C=C/C(=O)Cc1cc(O)c(C)c(O)c1C=O
activation [1]: 7.63% (inactive)
Potency [2]: inactive
